Screening results from PubChem BioAssay.
Hits are enriched below; roughly 4.6% of the tested compounds scored in any of these assays.
D1 PAM – potentiators of human D1 dopamine receptor; 360,000 compounds, 0.036% hits; HEK293 TREx D1 cells, calcium flux, dopamine EC20 potentiation; potentiation, % at 10 µM; in the data active = potentiation above about 30%; also: 0% is about no effect
D1 antag – antagonists of human D1 dopamine receptor. AID 504652. 360,000 compounds, 3.2% hits. HEK293 TREx D1 cells, calcium flux, dopamine EC80; hits give low values. P21728. activity change, negative = inhibition, % at 10 µM; in the data active = activity change below about -30%; also: % is scaled to controls: 0 for no effect and ±100 for the full control effect
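Antagonism measured as reduced calcium response to an EC80 dopamine addition following 180 s compound pre-read; cells were inducible HEK293 Trex D1 plated overnight at 30 C, read kinetically at 1 cycle/sec.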
TRHR enhancer – allosterically enhances the human TRH receptor | 360,000 compounds, 0.66% hits | TRHR cells, fluo-8 calcium fluorescence, EC20 TRH enhancement | enhancement, % at 2 µM; in the data active = enhancement above about 30%; also: 0% is about no effect
Target sequence (P34981 whole entry, looked up): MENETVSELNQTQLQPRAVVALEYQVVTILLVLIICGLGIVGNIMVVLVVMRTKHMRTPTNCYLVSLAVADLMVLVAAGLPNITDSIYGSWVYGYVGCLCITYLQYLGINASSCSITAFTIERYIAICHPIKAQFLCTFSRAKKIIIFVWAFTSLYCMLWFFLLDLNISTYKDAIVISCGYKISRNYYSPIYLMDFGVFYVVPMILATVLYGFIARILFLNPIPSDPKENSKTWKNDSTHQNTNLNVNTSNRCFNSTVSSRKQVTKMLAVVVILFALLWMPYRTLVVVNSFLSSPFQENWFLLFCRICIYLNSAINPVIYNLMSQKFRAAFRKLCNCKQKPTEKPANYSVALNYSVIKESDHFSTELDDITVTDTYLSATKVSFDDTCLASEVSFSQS
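TRHR-expressing cells loaded with fluo-8 calcium dye were read kinetically (ex 480/em 530) during compound addition, then stimulated with an EC20 of TRH (10 nM final). Enhancement of the Gq-mediated intracellular calcium response was scored.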
D1 ag – human D1 receptor agonism. P21728. HEK293 T-REx D1 cells, calcium flux, agonist mode. activation, % at 2 µM. 360,000 compounds, 1% hits; also: 0% is about no effect
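Tetracycline-induced HEK293 TREx D1 cells, force-coupled to calcium signalling, were dye-loaded with a no-wash calcium kit. Compound was pin-added after a 10 s baseline. Fluorescence was read kinetically at 1 cycle/s for 180 s, with calcium rises flagged as agonism.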
TRHR ag – agonists of human TRH receptor; activation, % at 2 µM; TRHR cells, calcium flux fluo-8, FDSS agonist mode; P34981; 360,000 compounds, 0.18% hits; AID 493084; also: 0% is about no effect
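TRHR-expressing cells loaded with fluo-8 calcium dye; 23 nL library compound pin-transferred, kinetic FDSS fluorescence (Ex 480/Em 530) recorded about 180 s for agonist-induced calcium release, before a 10 nM TRH EC20 addition for potentiator mode.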
* = called active by the depositor; . = not tested or not shown; ! = a repeat was not active. Rule as the data show it, unless noted: active = activation above about 30%; inactive = the rest.

SMILES	D1 PAM	D1 antag	TRHR enhancer	D1 ag	TRHR ag
O=C(NCc1ccccc1)c1cccn1-c1nnc(N2CCCC2)s1	-4	11	7	2	0
N#C/C(=C/c1ccc(CNC(=O)C(=O)Nc2cc(Cl)cc(Cl)c2)o1)C(=O)NCc1cccnc1	-5	-63*	19	0	-1
NC(=O)c1c(NC(=O)c2ccccc2)sc2c1CCN(Cc1ccccc1)C2	-10	-9	0	216*	53*
COc1cc(/C=C/c2ccc3cccc(OC)c3n2)c(OC(C)=O)c([N+](=O)[O-])c1	-8	-32*	-2	4	0
Cc1ccc(C)c(NC(=O)c2nnn(Cc3ccccc3)c2N)c1	4	25	-1	17	3
O=C(NC(=S)NNC(=O)[C@H]1C[C@@H]1c1ccccc1)c1ccc(F)cc1	-2	-22	-4	91*	11
COc1ccc(CNC(=O)c2ccc(-c3nc(CSc4ccccc4)c(C)o3)cc2)c(OC)c1	-2	-8	-2	3	1
Cc1nn(-c2ccc(Cl)cc2)c2nc(-c3cccnc3)cc(C(F)(F)F)c12	0	16	8	1	0
O=C1OCC2=C1C(c1ccc(F)cc1)CC(=O)N2c1ccc(F)cc1 (centres undefined)	-2	3	-11	3	-1
COc1ccccc1CNC(=O)c1ccc2c(c1)CCN2S(=O)(=O)c1ccc(Cl)cc1	5	5	1	4	1
CCOC(=O)c1ccc(NC(=S)Nc2ccc(C)cc2)cc1	10	1	-4	2	0
CCOc1ccccc1NC(=O)c1c(NC(=O)c2cccc(C)c2)sc2c1CCC2	0	-14	-5	-1	-2
Cc1cccc(NC(=O)c2cccc(NC(=O)Cc3cccs3)c2)c1	-7	-48*	-2	5	1
O=C(CSC(=S)N1CCCC1)Nc1ncc(Cl)cc1Cl	-7	-4	31*	7	0
NC(=O)C1CCN(C2CC(=O)NC2=O)CC1 (centres undefined)	-3	-37*	1	5	-1
Cc1ccc(O)c(NC(=O)c2ccc(Br)c(S(=O)(=O)N3CCCCC3)c2)c1	-2	-58*	-1	14	-1
CCOC(=O)c1cc(S(=O)(=O)Nc2cc(C)c(Cl)cc2OC)[nH]n1	-2	4	1	5	0
COCCCn1c(=O)/c(=C\c2ccccc2OC(F)F)s/c1=C(/C#N)C(=O)NCCOC	-2	12	-6	12	0
CCOC(=O)c1[nH]c(C)c(CCC(=O)Nc2ccc(N(CC)CC)cc2C)c1C	-3	-1	-3	1	-1
Cc1ccc(CNC(=O)C(=O)NCC(c2ccco2)S(=O)(=O)c2ccc(C)cc2)cc1 (centres undefined)	0	.	1	6	0
COC(=O)C1=C(C)Nc2nc(-c3ccccc3)nn2C1c1ccc(C)o1 (centres undefined)	-10	-57*	-4	2	-1
CCCCCCCCOC(=O)c1nc(Cl)c(Cl)c(N)c1Cl	-5	1	-4	9	0
Cn1cc(C(=O)N2CCc3ccccc3C2)c(=O)c2cc(S(=O)(=O)N3CCOCC3)ccc21	0	-6	7	-2	1
CSCC(=O)N1CCCC(CO)(Cc2ccccc2C)C1 (centres undefined)	-2	-53*	10	2	0
Cc1ccccc1NC(=O)CN1C(=O)CCn2nc(-c3cccn3C)cc21	0	-2	-2	3	0
SMILES	D1 PAM	D1 antag	TRHR enhancer	D1 ag	TRHR ag
COc1cccc(CNC(=O)CC(c2ccc(C)cc2)N2Cc3ccccc3C2=O)c1 (centres undefined)	-2	-32*	-2	-1	-1
COc1ccc(NC(=O)/C(C#N)=C/c2c(C)nn(-c3ccc(F)cc3)c2Cl)cc1OC	-17	-32*	8	1	0
Cc1ccc(CN(Cc2ccco2)S(=O)(=O)c2ccc(S(=O)(=O)NCC3CCCO3)cc2)cc1 (centres undefined)	-4	-36*	-1	23	0
N#Cc1ccc(/C=C/C(=O)c2ccco2)cc1	-8	-4	-4	5	0
CN1CC=C2C(C#N)=C(N)C(C#N)(C#N)C(CCc3ccccc3)C2C1 (centres undefined)	-9	-62*	22	8	5
COc1ccc(NC(=S)Nc2cccc(C(F)(F)F)c2)c(C)c1	-4	.	-7	2	0
CC(C)CCNC(=O)CN1C(=O)COc2ccc(S(=O)(=O)N3CCOCC3)cc21	-7	-47*	-16	0	0
COc1cccc(N2CCN(C(=O)c3ccc(CS(=O)Cc4ccccc4Cl)o3)CC2)c1 (centres undefined)	-4	-10	1	0	-1
Cc1ccc(NC(=O)N2CCN(C)c3ncccc32)cc1C	-1	6	-3	1	-1
O=C(CSC1=NC(=O)C(c2ccccc2)C(=O)N1)Nc1cccc(Cl)c1 (centres undefined)	-10	-33*	-1	1	0
Cc1ccc2[nH]c(CSc3nnc(NC(=O)c4ccccc4C)s3)cc(=O)c2c1	-3	2	-1	-1	0
CCOC(=O)N1CCN(C(=O)c2noc3c2COc2ccccc2-3)CC1	-4	-31*	2	7	0
CSc1nsc(/C=C/Nc2ccc(Cl)cc2)c1C#N	-6	-6	-3	6	1
COc1ccc(CCNC(=O)c2ccc3c(c2)NC(=O)CS3)cc1OC	-1	-33*	2	1	0
Cc1cc2oc(C(=O)Nc3cccc(-c4nc5ccccc5o4)c3)c(C)c2cc1C	-1	-4	3	54*	-1
CCOc1ccc(CCNC(=O)Cn2nc(CC)n3c(cc4ccccc43)c2=O)cc1	-4	-43*	3	1	0
COc1ccc(S(=O)(=O)NCCc2sc(-c3ccccc3)nc2C)cc1OC	-1	-11	-2	2	0
N#C/C(=C\c1cccc(NC(=O)c2ccccc2Cl)c1)C(=O)NCCc1ccccc1	-5	-19	35*	4	1
COc1ccc(NC(=O)/C(C#N)=C/c2c(C)nn(-c3ccc(F)cc3)c2Cl)cc1Cl	-2	-19	0	4	0
O=C(Nc1ccc(O)cc1)C1CC=CCC1 (centres undefined)	-7	-100*	0	4	0
CN(C)c1ccc(CNC(=O)c2cccn2-c2nnc(N3CCCCC3)s2)cc1	3	3	-5	2	0
Cc1cccc(NC(=S)NCCC(C)C)c1	-5	0	10	227*	-1
CCOc1ccc(NS(=O)(=O)c2ccc(C(=O)N3CCCC(C)C3)cc2)cc1 (centres undefined)	6	-52*	9	59*	0
Cc1ccc(-c2cn3c(n2)sc2cc(C(=O)NCc4cccs4)ccc23)cc1	-1	3	-3	3	0
Cc1ccc(S(=O)(=O)c2nnn3c2nc(NCc2ccc(F)cc2)c2sccc23)cc1C	-1	2	-5	5	1
